Among the test systems are SR leukemia; RPMI-8226 leukemia; OVCAR-8 ovarian; OVCAR-5 ovarian; OVCAR-4 ovarian; SK-OV-3 ovarian; IGROV1 ovarian; HS 578T breast; NCI/ADR-RES ovarian.
Holding throughout (test): NCI-60 one-dose screen, 48 h (100 = growth as untreated, 0 = no growth, -100 = all killed)
A further experiment concerns OVCAR-3 ovarian. Conditions: 10 µM.

Here are results for nine compounds from PubChem BioAssay (NCI).

SMILES strings stand for the structures. Values joined by “and” are separate entries in the source; they are usually repeats but may differ in a detail not shown here. Identical values can stand only once. About 83,000 compounds went through this panel and 20% of them were active in at least one assay; those are over-represented in the sample as a whole.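 For each line, cells grew in 96-well plates with the test compound present at a single concentration for 48 hours.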 Active and inactive are the calls of the source. Rule for the calls: active = growth percent below 10; inactive = the rest.

`Nc1nc(=S)c2ncn(C3OC(CO)C(O)C3O)c2[nH]1` (configuration not stated): the growth with SR leukemia (10 µM unless noted) is 119% (inactive); with RPMI-8226 leukemia (10 µM), 103% (inactive) and 0.898% (active); in the experiment with OVCAR-8 ovarian (10 µM) it was 100% (inactive) and 13.1% (inactive); in the experiment with OVCAR-5 ovarian (10 µM), 101% (inactive) and 45.2% (inactive); in the experiment on OVCAR-4 ovarian (10 µM), 103% (inactive) and 29.3% (inactive); in the experiment on SK-OV-3 ovarian (10 µM), 118% (inactive). In addition, the growth with IGROV1 ovarian (10 µM) was 108% (inactive); in the experiment with OVCAR-3 ovarian, 112% (inactive) and 8.33% (active); in the experiment on HS 578T breast (10 µM) it was 163% (inactive) and 50.6% (inactive); with NCI/ADR-RES ovarian (10 µM), 106% (inactive) and 29.9% (inactive).
`NNc1c2ccccc2nc2ccccc12`: the growth with SR leukemia (10 µM unless noted) was 21.1% (inactive); in the experiment with RPMI-8226 leukemia (10 µM) it was 34.7% (inactive); in the experiment with OVCAR-8 ovarian (10 µM) it was 57.2% (inactive); in the experiment on OVCAR-5 ovarian (10 µM), 102% (inactive); in the experiment on OVCAR-4 ovarian (10 µM), 34.4% (inactive); in the experiment on SK-OV-3 ovarian (10 µM) it was 63.5% (inactive). The values for the growth in the experiment on IGROV1 ovarian (10 µM), with OVCAR-3 ovarian and in the experiment on NCI/ADR-RES ovarian (10 µM) were 55% (inactive), 51.4% (inactive) and 57.3% (inactive), respectively.
Take `Clc1cc(Cl)c(Cl)nn1`: the growth in the experiment on SR leukemia (10 µM unless noted) was 72% (inactive); in the experiment with RPMI-8226 leukemia (10 µM), 75.6% (inactive); with OVCAR-8 ovarian (10 µM), 94.1% (inactive); in the experiment with OVCAR-5 ovarian (10 µM), 115% (inactive); in the experiment on OVCAR-4 ovarian (10 µM), 109% (inactive); in the experiment on SK-OV-3 ovarian (10 µM), 95.2% (inactive). Besides, the growth is 107% (inactive) in the experiment on IGROV1 ovarian (10 µM), 114% (inactive) in the experiment with OVCAR-3 ovarian, 101% (inactive) in the experiment on HS 578T breast (10 µM) and 107% (inactive) with NCI/ADR-RES ovarian (10 µM).
In the case of `COc1cccc2c1C(=O)c1c(O)c3c(c(O)c1C2=O)C[C@@](O)(C(=O)CO)C[C@@H]3OC1CC(N)C(O)C(C)O1` (some centres not stated), the growth with SR leukemia (0.0025 µM) was 81.5% (inactive); in the experiment on SR leukemia (2.5 µM) it was -29.1% (active); in the experiment with SR leukemia (10 µM), -0.536% (active); in the experiment with RPMI-8226 leukemia (0.0025 µM), 101% (inactive); in the experiment with RPMI-8226 leukemia (1 µM), -15.7% (active); in the experiment on RPMI-8226 leukemia (2.5 µM), 62.7% (inactive). Further, the growth with RPMI-8226 leukemia (10 µM) was -17.4% (active); in the experiment on OVCAR-8 ovarian (0.0025 µM) it was 99.5% (inactive); in the experiment with OVCAR-8 ovarian (1 µM) it was 36.6% (inactive); with OVCAR-8 ovarian (2.5 µM), 45% (inactive); in the experiment on OVCAR-5 ovarian (0.0025 µM) it was 102% (inactive); in the experiment with OVCAR-5 ovarian (1 µM), 84.4% (inactive). In addition, the growth with OVCAR-5 ovarian (2.5 µM) is 120% (inactive); in the experiment on OVCAR-5 ovarian (10 µM), -59.3% (active); with OVCAR-4 ovarian (0.0025 µM), 114% (inactive); with OVCAR-4 ovarian (1 µM), 68% (inactive); in the experiment on OVCAR-4 ovarian (2.5 µM), 67.6% (inactive); with OVCAR-4 ovarian (10 µM) it was 14.1% (inactive). Besides, the growth in the experiment on SK-OV-3 ovarian (0.0025 µM) was 95.6% (inactive); with SK-OV-3 ovarian (1 µM) it was 28.4% (inactive); in the experiment on SK-OV-3 ovarian (2.5 µM), 43.4% (inactive); in the experiment with SK-OV-3 ovarian (10 µM) it was 13.8% (inactive); with IGROV1 ovarian (0.0025 µM) it was 85.7% (inactive); in the experiment on IGROV1 ovarian (1 µM) it was 19.9% (inactive). Further, the growth with IGROV1 ovarian (2.5 µM) is 50% (inactive); in the experiment on IGROV1 ovarian (10 µM), -7.77% (active); in the experiment with HS 578T breast (0.0025 µM) it was 97.9% (inactive); in the experiment on HS 578T breast (1 µM) it was 70.8% (inactive); in the experiment on HS 578T breast (2.5 µM), 50% (inactive); in the experiment with HS 578T breast (10 µM), -68.2% (active). Also, the growth with NCI/ADR-RES ovarian (0.0025 µM) was 103% (inactive); in the experiment on NCI/ADR-RES ovarian (1 µM) it was 104% (inactive); with NCI/ADR-RES ovarian (2.5 µM), 99% (inactive); with NCI/ADR-RES ovarian (10 µM) it was 4.94% (active).
Regarding `O=C(/C=C/c1cccnc1)c1ccccc1`, the growth in the experiment on SR leukemia (10 µM unless noted) is 14.5% (inactive); in the experiment with RPMI-8226 leukemia (10 µM) it was 54.1% (inactive); with OVCAR-8 ovarian (10 µM) it was 83.8% (inactive); in the experiment on OVCAR-5 ovarian (10 µM), 91.3% (inactive); in the experiment on OVCAR-4 ovarian (10 µM), 91.7% (inactive); in the experiment on SK-OV-3 ovarian (10 µM) it was 103% (inactive). Further, the growth in the experiment on IGROV1 ovarian (10 µM) was 96.5% (inactive); with OVCAR-3 ovarian, 85.8% (inactive); in the experiment on NCI/ADR-RES ovarian (10 µM) it was 86% (inactive).
As for `CCCCCCCCCCCC[N+](C)(C)Cc1ccccc1`, the growth in the experiment with SR leukemia (10 µM unless noted) was 4.5% (active); with RPMI-8226 leukemia (10 µM), -48.3% (active); with OVCAR-8 ovarian (10 µM), 11.9% (inactive); in the experiment on OVCAR-5 ovarian (10 µM) it was 55.6% (inactive); in the experiment with OVCAR-4 ovarian (10 µM), 3.85% (active); in the experiment with SK-OV-3 ovarian (10 µM), 34.9% (inactive). Further, the growth is -49.2% (active) with IGROV1 ovarian (10 µM), 43.2% (inactive) with HS 578T breast (10 µM) and 96.8% (inactive) in the experiment on NCI/ADR-RES ovarian (10 µM).
Turning to `O=c1ccn(C2CC(O)C(COC(c3ccccc3)(c3ccccc3)c3ccccc3)O2)c(=O)[nH]1` (configuration not stated), the growth with SR leukemia (10 µM unless noted) was 33.2% [100 µM] (inactive); with RPMI-8226 leukemia (10 µM) it was 95.8% (inactive); with RPMI-8226 leukemia (100 µM), 40.2% (inactive); in the experiment on OVCAR-8 ovarian (10 µM), 80.7% (inactive); with OVCAR-8 ovarian (100 µM) it was 44.9% (inactive); with OVCAR-5 ovarian (10 µM), 101% (inactive). Moreover, the growth was 73.7% (inactive) in the experiment on OVCAR-5 ovarian (100 µM); 94.5% (inactive) in the experiment on OVCAR-4 ovarian (10 µM); 38.5% (inactive) with OVCAR-4 ovarian (100 µM); 99.8% (inactive) in the experiment on SK-OV-3 ovarian (10 µM); 94.9% (inactive) in the experiment with SK-OV-3 ovarian (100 µM); 99.2% (inactive) in the experiment on IGROV1 ovarian (10 µM). Moreover, the growth in the experiment on IGROV1 ovarian (100 µM) was 58.1% (inactive); with HS 578T breast (10 µM), 89.3% (inactive); in the experiment on HS 578T breast (100 µM), 55.7% (inactive); with NCI/ADR-RES ovarian (10 µM) it was 85% (inactive); with NCI/ADR-RES ovarian (100 µM), 44.3% (inactive).
With `CCO/C=C1\SC(=S)N(c2cccc(O)c2)C1=O`, the growth in the experiment with SR leukemia (10 µM unless noted) was 85% (inactive); with RPMI-8226 leukemia (10 µM), 94.6% (inactive); in the experiment with OVCAR-8 ovarian (10 µM), 99.4% (inactive); in the experiment on OVCAR-5 ovarian (10 µM), 97.8% (inactive); in the experiment with OVCAR-4 ovarian (10 µM), 93.8% (inactive); in the experiment with SK-OV-3 ovarian (10 µM), 91.9% (inactive). Besides, the growth in the experiment on IGROV1 ovarian (10 µM) was 99.2% (inactive); in the experiment on OVCAR-3 ovarian, 102% (inactive); in the experiment on HS 578T breast (10 µM), 108% (inactive); in the experiment with NCI/ADR-RES ovarian (10 µM), 107% (inactive).
As for `CC[N+](CC)=c1ccc2nc3c(cc(N)c4ccccc43)oc-2c1`, the growth in the experiment with SR leukemia (10 µM unless noted) is -47.2% (active); in the experiment with RPMI-8226 leukemia (10 µM), 10.2% (inactive); with OVCAR-8 ovarian (10 µM), -28.4% (active); in the experiment on OVCAR-5 ovarian (10 µM) it was -81.7% (active); with OVCAR-4 ovarian (10 µM) it was -42.6% (active); in the experiment on SK-OV-3 ovarian (10 µM), -72.7% (active). The growth with IGROV1 ovarian (10 µM) was -42.2% (active); in the experiment on HS 578T breast (10 µM), -26.2% (active); in the experiment on NCI/ADR-RES ovarian (10 µM), -62.2% (active).
